# Laboratory results reported in article PMC7862700, “An all-to-all approach to the identification of sequence-specific readers for epigenetic DNA modifications on cytosine”.
# Tests used:
# Test in all cases: DAPPL (digital affinity profiling via proximity ligation, sequencing); 10 mM Tris-HCl pH 7.5, 50 mM NaCl, 1 mM DTT, 4% glycerol, room temperature, 30 min; GST-TFs on glutathione beads, 16-mer random dsDNA library, 0.1% formaldehyde crosslink after washing; high values mean tight binding
# [1] = biological target: T1, FLI1 (Homo sapiens, UniProt Q01543 1-452); details: protein: recombinant; tags: N-terminal GST; dsDNA, one strand shown
# T1 sequence: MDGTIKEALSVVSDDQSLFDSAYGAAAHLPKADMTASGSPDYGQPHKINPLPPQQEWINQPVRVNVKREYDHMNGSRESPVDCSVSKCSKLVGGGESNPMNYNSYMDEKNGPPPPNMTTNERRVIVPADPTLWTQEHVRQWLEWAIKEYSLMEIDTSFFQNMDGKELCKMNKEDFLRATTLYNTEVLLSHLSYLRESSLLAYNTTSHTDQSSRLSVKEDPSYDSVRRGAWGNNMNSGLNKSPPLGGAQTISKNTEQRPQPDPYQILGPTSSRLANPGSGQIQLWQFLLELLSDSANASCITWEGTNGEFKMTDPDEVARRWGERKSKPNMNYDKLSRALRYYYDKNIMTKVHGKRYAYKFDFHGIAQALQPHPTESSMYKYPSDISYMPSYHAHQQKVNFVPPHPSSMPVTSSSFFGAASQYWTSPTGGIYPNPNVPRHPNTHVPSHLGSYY
# Outline: (§1)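 Pools of DNA-barcoded human transcription factors, expressed in yeast as GST fusions on glutathione beads and combined with a tag-only sample, were incubated with 200 nmole of a 16-mer random double-stranded DNA library. Incubation took 30 min at room temperature in Tris/NaCl/DTT/glycerol buffer and was followed by washing, 0.1% formaldehyde crosslinking, proximity ligation (BsaI/T4 ligase, 1 h, 37 °C), PCR amplification and sequencing on an Illumina NextSeq500. Binding signal is the ratio of a hexamer's read frequency for a factor to its frequency for the tag-only sample.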
# [2] = biological target: T2, ELK1 (Homo sapiens, UniProt P19419 1-428); details: protein: recombinant; tags: N-terminal GST; dsDNA, one strand shown
# T2 sequence: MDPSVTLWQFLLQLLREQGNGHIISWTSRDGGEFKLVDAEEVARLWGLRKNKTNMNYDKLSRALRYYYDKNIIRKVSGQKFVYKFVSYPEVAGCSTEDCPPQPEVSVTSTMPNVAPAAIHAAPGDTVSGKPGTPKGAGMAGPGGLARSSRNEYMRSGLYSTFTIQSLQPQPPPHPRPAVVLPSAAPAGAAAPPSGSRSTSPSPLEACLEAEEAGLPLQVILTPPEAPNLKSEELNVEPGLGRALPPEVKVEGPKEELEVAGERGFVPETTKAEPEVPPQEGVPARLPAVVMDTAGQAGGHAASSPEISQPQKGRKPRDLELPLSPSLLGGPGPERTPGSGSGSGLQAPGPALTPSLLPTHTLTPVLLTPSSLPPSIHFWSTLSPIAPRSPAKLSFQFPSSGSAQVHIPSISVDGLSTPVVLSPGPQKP
# Outline: as §1
# [3] = biological target: T3, GABPA (Homo sapiens, UniProt Q06546 1-454); details: protein: recombinant; tags: N-terminal GST; dsDNA, one strand shown
# T3 sequence: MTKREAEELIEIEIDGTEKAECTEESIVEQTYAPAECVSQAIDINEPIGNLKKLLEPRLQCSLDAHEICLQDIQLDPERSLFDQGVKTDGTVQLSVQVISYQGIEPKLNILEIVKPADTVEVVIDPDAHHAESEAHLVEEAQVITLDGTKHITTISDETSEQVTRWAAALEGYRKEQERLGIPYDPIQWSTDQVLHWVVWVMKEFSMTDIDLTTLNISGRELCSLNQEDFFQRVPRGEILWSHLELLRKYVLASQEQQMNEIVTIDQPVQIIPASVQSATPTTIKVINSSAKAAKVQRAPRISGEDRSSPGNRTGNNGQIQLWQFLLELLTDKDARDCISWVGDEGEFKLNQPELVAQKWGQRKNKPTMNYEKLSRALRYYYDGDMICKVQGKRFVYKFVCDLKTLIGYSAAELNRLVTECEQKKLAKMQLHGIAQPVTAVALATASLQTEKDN
# Outline: as §1
# [4] = biological target: T4, ERG (Homo sapiens, UniProt P11308 1-479); details: protein: recombinant; tags: N-terminal GST; dsDNA, one strand shown
# T4 sequence: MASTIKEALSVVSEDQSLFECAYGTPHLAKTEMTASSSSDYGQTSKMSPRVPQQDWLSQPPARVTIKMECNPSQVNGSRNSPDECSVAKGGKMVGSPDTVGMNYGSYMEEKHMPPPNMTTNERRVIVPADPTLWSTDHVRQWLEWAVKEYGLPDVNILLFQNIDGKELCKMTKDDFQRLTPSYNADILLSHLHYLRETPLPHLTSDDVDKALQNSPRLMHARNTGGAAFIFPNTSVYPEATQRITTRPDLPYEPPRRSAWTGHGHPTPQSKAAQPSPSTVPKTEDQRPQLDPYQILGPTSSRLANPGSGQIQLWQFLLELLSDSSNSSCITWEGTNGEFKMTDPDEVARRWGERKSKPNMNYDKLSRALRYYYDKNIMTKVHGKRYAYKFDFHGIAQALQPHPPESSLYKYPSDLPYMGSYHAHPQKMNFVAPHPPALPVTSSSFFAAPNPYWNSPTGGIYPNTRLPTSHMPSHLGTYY
# Outline: as §1
# [5] = biological target: ELF1 (Homo sapiens, UniProt P32519 1-619); details: protein: recombinant; tags: N-terminal GST; dsDNA, one strand shown
# Chain of ELF1 (P32519 whole entry): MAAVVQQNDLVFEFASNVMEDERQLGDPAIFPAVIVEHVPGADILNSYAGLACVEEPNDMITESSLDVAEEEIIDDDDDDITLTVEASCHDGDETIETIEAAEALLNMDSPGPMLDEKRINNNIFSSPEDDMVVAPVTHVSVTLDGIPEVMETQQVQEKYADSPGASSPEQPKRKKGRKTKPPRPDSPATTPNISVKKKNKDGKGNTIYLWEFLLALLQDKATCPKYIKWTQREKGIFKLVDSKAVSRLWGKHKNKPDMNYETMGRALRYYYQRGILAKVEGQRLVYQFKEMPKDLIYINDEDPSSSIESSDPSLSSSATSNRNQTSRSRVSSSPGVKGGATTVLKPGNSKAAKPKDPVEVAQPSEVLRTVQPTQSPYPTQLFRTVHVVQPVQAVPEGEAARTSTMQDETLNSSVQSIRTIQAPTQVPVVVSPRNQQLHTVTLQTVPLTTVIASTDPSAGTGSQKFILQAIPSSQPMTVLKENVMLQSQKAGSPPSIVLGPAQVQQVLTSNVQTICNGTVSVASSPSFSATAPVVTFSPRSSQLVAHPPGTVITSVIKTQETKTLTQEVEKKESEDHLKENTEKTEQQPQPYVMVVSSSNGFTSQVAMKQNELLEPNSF
# Outline: as §1
# [6] = biological target: T5, EHF (Homo sapiens, UniProt Q9NZC4 1-300); details: protein: recombinant; tags: N-terminal GST; dsDNA, one strand shown
# T5 sequence: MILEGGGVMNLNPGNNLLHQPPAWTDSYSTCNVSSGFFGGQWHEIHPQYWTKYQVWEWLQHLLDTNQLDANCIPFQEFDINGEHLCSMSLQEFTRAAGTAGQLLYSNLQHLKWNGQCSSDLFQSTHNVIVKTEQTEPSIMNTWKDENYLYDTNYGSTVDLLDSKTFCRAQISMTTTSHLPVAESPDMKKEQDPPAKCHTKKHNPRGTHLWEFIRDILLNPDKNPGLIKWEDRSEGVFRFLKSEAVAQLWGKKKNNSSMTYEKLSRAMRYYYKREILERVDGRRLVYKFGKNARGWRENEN
# Outline: as §1
# [7] = biological target: SPI1 (Homo sapiens, UniProt P17947 1-270); details: protein: recombinant; tags: N-terminal GST; dsDNA, one strand shown
# Outline: as §1
# [8] = biological target: SPIB (Homo sapiens, UniProt Q01892 1-262); details: protein: recombinant; tags: N-terminal GST; dsDNA, one strand shown
# Chain of SPIB (Q01892 whole entry): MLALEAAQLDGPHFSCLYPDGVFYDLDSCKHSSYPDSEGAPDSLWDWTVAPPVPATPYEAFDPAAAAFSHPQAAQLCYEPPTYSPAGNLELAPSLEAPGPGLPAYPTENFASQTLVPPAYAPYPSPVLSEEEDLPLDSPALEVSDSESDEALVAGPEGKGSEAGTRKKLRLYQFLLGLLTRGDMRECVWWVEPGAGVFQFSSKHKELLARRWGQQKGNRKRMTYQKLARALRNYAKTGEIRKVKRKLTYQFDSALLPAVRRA
# Outline: as §1
# [9] = biological target: T6, ELK3 (Homo sapiens, UniProt P41970 1-407); details: protein: recombinant; tags: N-terminal GST; dsDNA, one strand shown
# T6 sequence: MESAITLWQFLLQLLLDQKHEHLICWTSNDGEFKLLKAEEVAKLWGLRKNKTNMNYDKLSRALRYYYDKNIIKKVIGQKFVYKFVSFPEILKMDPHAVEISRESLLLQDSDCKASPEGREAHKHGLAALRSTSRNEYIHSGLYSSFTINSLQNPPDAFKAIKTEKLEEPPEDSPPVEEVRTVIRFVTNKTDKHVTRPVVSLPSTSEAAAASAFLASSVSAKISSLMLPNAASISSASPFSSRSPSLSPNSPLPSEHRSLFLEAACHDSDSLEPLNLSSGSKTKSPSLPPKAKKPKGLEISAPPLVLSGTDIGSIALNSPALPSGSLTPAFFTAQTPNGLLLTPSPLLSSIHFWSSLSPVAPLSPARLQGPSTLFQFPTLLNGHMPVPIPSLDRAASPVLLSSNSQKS
# Outline: as §1
# [10] = biological target: T7, FEV (Homo sapiens, UniProt Q99581 1-238); details: protein: recombinant; tags: N-terminal GST; dsDNA, one strand shown
# T7 sequence: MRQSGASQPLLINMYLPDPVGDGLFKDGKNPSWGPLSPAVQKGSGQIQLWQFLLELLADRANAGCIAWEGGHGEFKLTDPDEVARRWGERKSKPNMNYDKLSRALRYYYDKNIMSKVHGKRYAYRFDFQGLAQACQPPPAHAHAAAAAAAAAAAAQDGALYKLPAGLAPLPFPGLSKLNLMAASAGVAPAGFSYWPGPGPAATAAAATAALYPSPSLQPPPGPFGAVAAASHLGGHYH
# Outline: as §1
# [11] = biological target: ETV5 (Homo sapiens, UniProt P41161 1-510); details: protein: recombinant; tags: N-terminal GST; dsDNA, one strand shown
# Chain of ETV5 (P41161 whole entry): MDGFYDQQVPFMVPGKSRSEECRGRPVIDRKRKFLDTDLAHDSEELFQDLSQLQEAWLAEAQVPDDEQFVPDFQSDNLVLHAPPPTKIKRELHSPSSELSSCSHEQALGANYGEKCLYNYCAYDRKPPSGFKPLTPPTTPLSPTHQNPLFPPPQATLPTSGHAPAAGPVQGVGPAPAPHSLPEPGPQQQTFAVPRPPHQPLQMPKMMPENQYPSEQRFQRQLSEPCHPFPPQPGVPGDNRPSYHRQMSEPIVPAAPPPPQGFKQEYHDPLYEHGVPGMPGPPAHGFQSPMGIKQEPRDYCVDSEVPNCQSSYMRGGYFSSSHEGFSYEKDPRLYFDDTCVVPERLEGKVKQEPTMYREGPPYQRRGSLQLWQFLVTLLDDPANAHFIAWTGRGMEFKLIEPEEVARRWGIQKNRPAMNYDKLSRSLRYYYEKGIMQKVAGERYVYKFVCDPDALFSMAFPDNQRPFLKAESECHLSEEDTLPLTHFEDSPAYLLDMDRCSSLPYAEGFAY
# Outline: as §1
# [12] = biological target: HSF1 (Homo sapiens, UniProt Q00613 1-529); details: protein: recombinant; tags: N-terminal GST; chain copies: 3; dsDNA, one strand shown
# Chain of HSF1 (Q00613 whole entry): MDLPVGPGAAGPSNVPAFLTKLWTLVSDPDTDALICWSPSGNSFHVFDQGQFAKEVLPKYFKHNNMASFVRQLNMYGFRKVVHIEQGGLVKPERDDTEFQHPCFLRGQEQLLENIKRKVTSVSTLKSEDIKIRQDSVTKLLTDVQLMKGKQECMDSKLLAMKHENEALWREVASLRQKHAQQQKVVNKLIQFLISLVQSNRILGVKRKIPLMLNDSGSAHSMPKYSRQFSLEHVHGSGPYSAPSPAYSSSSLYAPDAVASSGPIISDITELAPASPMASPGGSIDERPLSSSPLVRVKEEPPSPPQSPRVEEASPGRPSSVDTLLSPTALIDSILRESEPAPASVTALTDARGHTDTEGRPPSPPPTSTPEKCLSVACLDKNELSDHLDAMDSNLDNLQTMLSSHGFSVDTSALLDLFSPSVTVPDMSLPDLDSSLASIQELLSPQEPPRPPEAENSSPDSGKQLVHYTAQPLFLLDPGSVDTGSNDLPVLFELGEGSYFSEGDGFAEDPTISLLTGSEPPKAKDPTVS
# Outline: as §1
# [13] = biological target: T8, SPIC (Homo sapiens, UniProt Q8N5J4 1-248); details: protein: recombinant; tags: N-terminal GST; dsDNA, one strand shown
# T8 sequence: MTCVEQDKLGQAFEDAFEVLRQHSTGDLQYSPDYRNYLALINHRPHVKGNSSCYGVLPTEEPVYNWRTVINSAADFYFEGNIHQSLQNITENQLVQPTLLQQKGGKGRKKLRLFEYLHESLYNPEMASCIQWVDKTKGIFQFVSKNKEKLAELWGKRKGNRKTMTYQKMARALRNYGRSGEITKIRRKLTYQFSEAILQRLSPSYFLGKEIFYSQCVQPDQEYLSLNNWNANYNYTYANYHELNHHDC
# Outline: as §1
# [14] = biological target: ELF4 (Homo sapiens, UniProt Q99607 1-663); details: protein: recombinant; tags: N-terminal GST; dsDNA, one strand shown
# Chain of ELF4 (Q99607 whole entry): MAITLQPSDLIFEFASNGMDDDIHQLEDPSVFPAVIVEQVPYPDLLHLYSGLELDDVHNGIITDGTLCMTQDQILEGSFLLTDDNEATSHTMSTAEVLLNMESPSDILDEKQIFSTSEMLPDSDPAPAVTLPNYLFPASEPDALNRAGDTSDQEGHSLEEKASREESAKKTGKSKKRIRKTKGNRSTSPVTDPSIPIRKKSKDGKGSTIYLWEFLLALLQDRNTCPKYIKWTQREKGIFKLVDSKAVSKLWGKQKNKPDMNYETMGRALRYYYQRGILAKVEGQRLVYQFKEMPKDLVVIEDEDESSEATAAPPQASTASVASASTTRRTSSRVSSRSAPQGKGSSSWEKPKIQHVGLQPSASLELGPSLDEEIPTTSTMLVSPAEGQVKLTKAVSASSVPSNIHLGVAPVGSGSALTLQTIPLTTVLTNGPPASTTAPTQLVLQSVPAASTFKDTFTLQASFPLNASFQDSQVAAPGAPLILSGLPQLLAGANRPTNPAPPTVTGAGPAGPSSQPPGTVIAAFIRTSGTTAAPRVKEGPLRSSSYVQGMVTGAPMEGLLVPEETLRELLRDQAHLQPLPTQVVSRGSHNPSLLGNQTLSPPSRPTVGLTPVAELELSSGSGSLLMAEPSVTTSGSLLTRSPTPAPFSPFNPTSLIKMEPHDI
# Outline: as §1
# [15] = biological target: T9, ELK4 (Homo sapiens, UniProt P28324-2 1-405); details: protein: recombinant; tags: N-terminal GST; dsDNA, one strand shown
# T9 sequence: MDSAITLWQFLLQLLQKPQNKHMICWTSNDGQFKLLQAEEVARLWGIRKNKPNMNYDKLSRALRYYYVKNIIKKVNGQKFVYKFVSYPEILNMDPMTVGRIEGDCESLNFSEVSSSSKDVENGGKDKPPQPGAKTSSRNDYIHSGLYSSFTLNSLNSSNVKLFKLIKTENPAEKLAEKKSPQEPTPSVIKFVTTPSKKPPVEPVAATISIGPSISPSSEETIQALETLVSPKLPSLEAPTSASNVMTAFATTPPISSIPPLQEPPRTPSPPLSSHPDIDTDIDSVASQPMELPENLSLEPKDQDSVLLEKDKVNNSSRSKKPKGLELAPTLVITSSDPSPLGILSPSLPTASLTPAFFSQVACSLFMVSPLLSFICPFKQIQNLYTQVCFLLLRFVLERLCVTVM
# Outline: as §1
# [16] = biological target: T10, ETV2 (Homo sapiens, UniProt O00321 1-342); details: protein: recombinant; tags: N-terminal GST; dsDNA, one strand shown
# T10 sequence: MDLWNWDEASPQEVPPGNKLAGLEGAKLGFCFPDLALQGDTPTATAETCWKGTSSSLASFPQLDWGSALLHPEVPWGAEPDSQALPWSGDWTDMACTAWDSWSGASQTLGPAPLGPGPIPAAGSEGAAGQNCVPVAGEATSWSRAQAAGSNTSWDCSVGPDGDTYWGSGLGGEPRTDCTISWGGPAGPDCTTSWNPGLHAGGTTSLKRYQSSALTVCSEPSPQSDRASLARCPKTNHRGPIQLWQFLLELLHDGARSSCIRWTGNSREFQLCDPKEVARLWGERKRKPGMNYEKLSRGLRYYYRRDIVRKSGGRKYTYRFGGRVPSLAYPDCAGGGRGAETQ
# Outline: as §1
# [17] = biological target: T11, ELF3 (Homo sapiens, UniProt P78545 1-371); details: protein: recombinant; tags: N-terminal GST; dsDNA, one strand shown
# T11 sequence: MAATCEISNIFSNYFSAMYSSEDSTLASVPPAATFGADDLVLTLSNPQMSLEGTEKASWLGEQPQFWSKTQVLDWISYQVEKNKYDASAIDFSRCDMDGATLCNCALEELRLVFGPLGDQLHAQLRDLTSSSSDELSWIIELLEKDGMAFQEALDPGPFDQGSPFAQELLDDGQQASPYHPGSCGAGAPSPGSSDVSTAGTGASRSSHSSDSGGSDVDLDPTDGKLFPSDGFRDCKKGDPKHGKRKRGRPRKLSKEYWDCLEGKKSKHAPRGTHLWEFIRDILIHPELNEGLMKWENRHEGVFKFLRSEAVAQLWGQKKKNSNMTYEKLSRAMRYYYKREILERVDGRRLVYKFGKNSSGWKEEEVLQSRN
# Outline: as §1
# [18] = biological target: CRX (Homo sapiens, UniProt O43186 1-299); details: protein: recombinant; tags: N-terminal GST; dsDNA, one strand shown
# Chain of CRX (O43186 whole entry): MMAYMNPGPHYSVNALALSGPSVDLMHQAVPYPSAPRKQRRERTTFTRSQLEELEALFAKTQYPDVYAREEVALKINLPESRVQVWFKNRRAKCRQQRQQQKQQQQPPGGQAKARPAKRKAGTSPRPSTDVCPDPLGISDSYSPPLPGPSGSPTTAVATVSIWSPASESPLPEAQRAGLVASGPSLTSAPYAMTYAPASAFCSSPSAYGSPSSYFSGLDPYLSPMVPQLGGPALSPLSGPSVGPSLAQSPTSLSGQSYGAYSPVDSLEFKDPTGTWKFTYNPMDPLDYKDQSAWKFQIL
# Outline: as §1
# [19] = biological target: ETV1 (Homo sapiens, UniProt P50549 1-477); details: protein: recombinant; tags: N-terminal GST; dsDNA, one strand shown
# Chain of ETV1 (P50549 whole entry): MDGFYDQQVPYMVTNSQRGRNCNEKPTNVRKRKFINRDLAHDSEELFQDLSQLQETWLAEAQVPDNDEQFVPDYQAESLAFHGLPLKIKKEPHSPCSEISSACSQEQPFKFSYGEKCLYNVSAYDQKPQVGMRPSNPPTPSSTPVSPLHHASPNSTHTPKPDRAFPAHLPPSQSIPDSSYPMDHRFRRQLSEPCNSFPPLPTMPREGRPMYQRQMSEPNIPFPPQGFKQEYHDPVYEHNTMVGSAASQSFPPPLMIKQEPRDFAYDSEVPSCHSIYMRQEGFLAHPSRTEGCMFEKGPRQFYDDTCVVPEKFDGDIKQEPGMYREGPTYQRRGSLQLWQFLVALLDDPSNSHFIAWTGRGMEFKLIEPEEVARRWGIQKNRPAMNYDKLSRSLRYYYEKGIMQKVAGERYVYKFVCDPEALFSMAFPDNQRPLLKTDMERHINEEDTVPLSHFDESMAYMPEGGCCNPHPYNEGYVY
# Outline: as §1
sequence,measurement,setting,value
TATAAA,binding signal,[1],"1.17 fold enrichment (6-mer frequency, TF over GST control)"
same,binding signal,[2],"1.29 fold enrichment (6-mer frequency, TF over GST control)"
same,binding signal,[3],"1.21 fold enrichment (6-mer frequency, TF over GST control)"
same,binding signal,[4],"1.18 fold enrichment (6-mer frequency, TF over GST control)"
same,binding signal,[5],"1.21 fold enrichment (6-mer frequency, TF over GST control)"
same,binding signal,[6],"1.28 fold enrichment (6-mer frequency, TF over GST control)"
same,binding signal,[7],"1.26 fold enrichment (6-mer frequency, TF over GST control)"
same,binding signal,[8],"1.3 fold enrichment (6-mer frequency, TF over GST control)"
same,binding signal,[9],"1.26 fold enrichment (6-mer frequency, TF over GST control)"
same,binding signal,[10],"1.16 fold enrichment (6-mer frequency, TF over GST control)"
same,binding signal,[11],"1.18 fold enrichment (6-mer frequency, TF over GST control)"
same,binding signal,[12],"1.47 fold enrichment (6-mer frequency, TF over GST control)"
same,binding signal,[13],"1.26 fold enrichment (6-mer frequency, TF over GST control)"
same,binding signal,[14],"1.23 fold enrichment (6-mer frequency, TF over GST control)"
same,binding signal,[15],"1.32 fold enrichment (6-mer frequency, TF over GST control)"
same,binding signal,[16],"1.2 fold enrichment (6-mer frequency, TF over GST control)"
same,binding signal,[17],"1.33 fold enrichment (6-mer frequency, TF over GST control)"
same,binding signal,[18],"1.85 fold enrichment (6-mer frequency, TF over GST control)"
same,binding signal,[19],"1.16 fold enrichment (6-mer frequency, TF over GST control)"
